Data on 38 compounds can be found in PubChem BioAssay (EPA / NIEHS).

Records with an inconclusive call do not appear. Activity calls are given as the source filed them. How the source made its calls: active means hit-call score of the fitted dose curve at least 0.9, where 1 is the maximum; inconclusive means response in the unintended direction; inactive means score below 0.9.

The nature of this assay: ACEA_ER_80hr: ACEA Biosciences xCELLigence Real-Time Cell Analysis on Estrogen Receptor Agonism for Proliferation (AID 2282667). The following applies: T47D proliferation, impedance (xCELLigence), 80 h. The gist of the method:
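Estrogen-driven proliferation is captured as electrode impedance in T47D cells 80 h after compound addition. Test articles ran at 8 concentrations, 1:4 dilutions from 100 uM final, in two replicate plates.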
On to `CCCCOCCOCCOC(C)=O`, for which the result was inactive.
As for `CC1=CCC2CC1C2(C)C` (stereo not drawn), the result was inactive.
On the same count and under the same terms, under `c1ccc2cnccc2c1` stands “inactive”.
Turning to `CCCCCCCCCCCCc1ccc(O)cc1`, the AC50 (in general, the midpoint of the concentration-response curve, whichever way the signal moves) is 0.35 µM (active).
In the case of `O=C(C=Cc1ccccc1)OCCc1ccccc1`, the result was inactive.
The same measure, in the same setting: under `CCC(C)N` (stereo not drawn) stands “inactive”; under `CCCCCCOC(=O)CCCCC(=O)OCCCCCC`, “inactive”; under `CCCC/C=C/C=C\C=O`, “inactive”.
With `Oc1c(Cl)cc(Cl)c(Cl)c1Cl`, the AC50 is 10.5 µM (active).
`CN(C)c1ccc2nc3ccc(=[N+](C)C)cc-3sc2c1`: the call was inactive.
Still for that read-out and setting: under `CCC(=O)C1CC(C(C)C)CC=C1C` (stereo not drawn) stands “inactive”.
With `O=C1CCCCCCCCCCCN1`, the AC50 was 53.3 µM (active).
Turning to `CC(=O)OCC=C(C)C`, the compound was classed as inactive.
Same read-out and setting: under `CC(C=O)c1ccccc1` (stereo not drawn) stands “inactive”; under `N=C1C=CC(=C(c2ccc(N)cc2)c2ccc(N)cc2)C=C1`, “inactive”.
For `CO[Si](CCCS)(OC)OC`, the result was inactive.
As for `CCCCCCCO`, the result was inactive.
Still for that read-out and setting: the value for `CC1CCC(=O)C1=O` (stereo not drawn) was “inactive”; that for `CCOC(=O)c1ccc(C)cc1` was “inactive”.
On the same count and under the same terms, under `CC(C)(C)N` stands “inactive”; under `COC(Cc1ccccc1)OC`, “inactive”.
Same read-out and setting: the value for `CC1(C)CCC[C@]2(C)[C@H]3CC(=O)O[C@]3(C)CC[C@@H]12` was “inactive”.
Turning to `CCOC(=O)[C@H](O)[C@@H](O)C(=O)OCC`, the compound was called inactive.
Still for that read-out and setting: under `CCCC=C(C=O)CC` stands “inactive”.
On the same count and under the same terms, the value for `CC(C)c1cc(C(C)C)cc(C(C)C)c1` was “inactive”; that for `O=C(O[C@@H]1Cc2c(O)cc(O)cc2O[C@@H]1c1cc(O)c(O)c(O)c1)c1cc(O)c(O)c(O)c1` was “inactive”.
The same measure, in the same setting: under `CC1=NN(c2ccc(S(=O)(=O)O)cc2)C(=O)C1N=Nc1ccccc1` (stereo not drawn) stands “inactive”; under `CC(=O)CCC=C(C)C`, “inactive”; under `COc1ccc(C(=O)/C(Br)=C\C(=O)O)cc1`, “inactive”.
With `CCOC(=O)CC(=O)c1ccccc1`, the compound was called inactive.
Same read-out and setting: under `CC(c1cc(C(C)(C)C)cc(C(C)(C)C)c1O)c1cc(C(C)(C)C)cc(C(C)(C)C)c1O` stands “inactive”; under `Cc1ccc(C)c(OCCCC(C)(C)C(=O)O)c1`, “inactive”.
Still for that read-out and setting: the value for `Nc1cccc(N)n1` was “inactive”; that for `Cc1cc(C)c(C=O)c(C)c1` was “inactive”.
Same read-out and setting: the value for `CC1C(C)(C)C2=C(C(=O)CCC2)C1(C)C` (stereo not drawn) was “inactive”; that for `CCN1CCCC1=O` was “inactive”.
On to `Oc1ccc(-c2ccccc2)c(Cl)c1`, for which the AC50 is 10.5 µM (active).
In the case of `CCCCCCCCCC(C)=O`, the compound was called inactive.
